# System: VDR:RXRa (NR concentration 270 nM, RXRa partner concentration 90 nM)
# Test: PBM binding z-score (relative to random genomic background probes); higher = stronger binding; sequences stand for … in GC…GCGATTGACAGCGTAGAATGAAGG
# Experimental: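 Protein-binding microarray (Agilent 4x180K custom design, double-stranded 60-nt probes: 5' GC cap, 34-nt variable region, 24-nt constant primer region; full probe sequence given). Purified or IVT nuclear receptor:RXRα heterodimers (3:1 NR:RXRα, mostly 270:90 nM) or homodimers were incubated for 1 h in PBS with 2% milk and no ligand, then detected with Alexa488 antibodies. Fluorescence from o1-orientation probes (~5 replicates averaged) was converted to z-scores against 500 random hg19 background probes. Variable regions are seed direct-repeat (DR0–DR5) sites, all their single-nucleotide variants and half-site ablations.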
row,Sequence,PBM binding z-score
1,TAGCCTAGGTCATTCAGGGTCCAGTATAGAAAGC,4.41
2,AGAACGAGGGCACGCTGAGTTGATACCAGAGTAG,2.23
3,GCTCGCAGGCCATTTGGGTCACTCAATGACGGGC,0.783
4,ACTAGTTGGTCAGCTGAGGTCACTCACAATTCGG,3.95
5,CCTCGGAGGACAACAGGAGGTTAGAGCTGCCAGA,-0.265
6,CGAACTAGGTCAAAGACAGTGAATCTCCGCACGC,1.36
7,GGAACGAGGGCAAAGTTAATAGCATCTGTCGACG,1.17
8,GCTAGTTGGTCAGTAAAAGGTCACCCACCGGTCG,3.44
9,CCTTACGGGTCACACCAGGTTATAGCATCGGAGT,4.89
10,CGAACTAGGTCTTTGACAGGACAGTGAATAGTAA,-0.318
11,ATCTCTGGGTAAAGTTCAGTGAAAGATCGATAGA,1.64
12,ACTAGTTGGTCAGCTGCGGTCACACACAATTCGG,0.586
13,TCTTGTAGATCTGCAGGTTAAGAAAGCTGGCCAA,0.239
14,GCGACTAGGGCAAAGCAGGTTACCATAAGGTTGG,-0.209
15,GCAGACGGGTGAAACGCAGGTAACTCAGGGTGGC,-0.555
16,CCTAGCAGGCCAGGGTCGCTCAAGCATTTCGCTT,0.8
17,ATATGAAGGTTAAGGGTCATTCAGGTTGGTTCGC,6.02
18,CGTCCAGGGTCAGCAGGTCAGTGAAAGCGACGTG,4.15
19,ATATGTACGTTATCGGGTCATTCAGTTTGCGCAT,5.03
20,CGTCAAAGTTCAACTACGGTAACGTAAAGCACGC,4.19

row,Sequence,PBM binding z-score
1,GCTTATAGATCAAGGTTAAGAAAGACTAAGCTAA,0.244
2,ATCGAAAGGTCGACGAGGTTAGTATACACCGTTT,6.41
3,GCGATTAGTTGAAAGGGCAACCGAATGATTCTCG,0.316
4,GCTAGTTGGTCTGTAAAAGGTCACACACCGGTCG,3.94
5,CGAACTAGGTCAGAACAGGACACTGAAGGATGAT,1.14
6,ATACCAAGGTGATCGTGAGGCCGTTGATACTAAC,0.401
7,CAGCCTAGGTCAGGGCCAGTATAGGAGGAACGTT,0.31
8,ATATCTAGGTAAAGATAGTTCAGTGAATGCAAAT,0.986
9,ACTATTAGTTGACTTAGGGCTACCGATACGACGC,-0.0525
10,CGTCCAAGGTCAAGGTCTGTGAAAGAGACTCGAA,3.73
11,TCATATAGGTAAACAGGTGATAGTCCGTAAGTTA,0.955
12,TCTATTCGTTGAAGGGCAACCGACGAGTCCGTTT,1.08
13,CCTCGGAGGACAACGGGAGGTCAGAGCTGCCAGA,1.91
14,CTACCAACGTGAACAAGGTCGTTGATTACTATTC,2.05
15,ATCTCTAGGTTAAGTTCAGTGAAAGATCGATAGA,2.37
16,ATCGAAAGGTCGAGGTGAGCATAGAGAAAGGGAA,2.36
17,GCTTACGGTTCAAAGGTTATAGCATGAATAGAAT,4.41
18,ATCTCTTGGTAAGACTCAGTTCAGTGAAGAACGC,0.946
19,TCTTGTAAATCAAGCAGGTTAAGAAAGCCTGAGT,0.479
20,AGAATGAGGTTTAGATCAGGGAAACAGAATACAT,-0.225

# Source: the supplement of paper PMC6555819
